Assay outcomes: PubChem, several laboratories
SUMO Mot1 rescue: inhibitors of SUMOylation pathway: yeast Mot1-301 growth rescue. S. cerevisiae Mot1-301 growth rescue, ATP luminescence, 38.5C; percent above DMSO median, 100 means doubled. growth rescue, % at 18.8 µM. hit rate 1% among 320,000. AID 2716;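 active means every valid replicate shows activation above 250% relative to neutral control wells; inactive means the rest, any valid replicate at or below 250%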;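 further: OY570 slx delta 5 strain wells were the positive control but not used for scaling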
ARNT TACC3 PPI: ARNT/TACC3 interaction disruption | inhibition, % at 9.99 µM | AlphaScreen His-ARNT PAS-B/GST-TACC3 binding, luminescence; TACC3 fragment carries E629A point mutation | Q9Y6A5 | AID 623870 | hit rate 0.66% among 390,000;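 active means mean inhibition of replicates at least 50% and at least half of replicates each reaching 50%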;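 further: 0% = complete ARNT plus TACC3 wells and 100% = ARNT alone without TACC3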
aDG glyco up: alpha-DG glycosylation activation; Pro5-aDG cells, alpha-DG glycosylation AlphaScreen (IIH6); 0% Pro5, 100% B10-LARGE cell signal; activation, % at 10 µM; hit rate 0.22% among 360,000; AID 624168;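 active means activation of at least 8% versus controls, or a plate z-score of at least 8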;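 further: Pro5 are CHO cells carrying HIG-tagged alpha-DG that lacks glycosylation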
Bfl-1 A1 inh: inhibitors of the anti-apoptotic protein A1, read as caspase activation | MEF A1-2A-BIM cells, Caspase-Glo 3/7 luminescence, 3 h; percent of clofoctol response, vehicle zero | caspase activation, % (no concentration beside the values) | hit rate 0.066% among 330,000;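 active means over half of replicate activation scores above 10%, or exactly half above 10 with the replicate mean above 10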
AI-2 QS mod: Vibrio harveyi AI-2 quorum sensing modulation; Vibrio harveyi JMH597 AI-2 luminescence/OD600 ratio, 9 h; active compounds read low; strain lacks LuxN and CqsS sensors; 0 = neutral-control median; activity change, % at 7.5 µM; hit rate 0.4% among 300,000; AID 2094; in the data active means activity change below about -75%, passing the limit was not always enough;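 further: luminescence divided by OD600 gain over 9 h not by final OD600 alone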
* marks the source's active call; other numbers are inactive results; ? = inconclusive; . = no result given; + = active, no number. Only some compounds are listed: those with a hit (about 1.8% of all), similar ones and a draw of the others.

SMILES	SUMO Mot1 rescue	ARNT TACC3 PPI	aDG glyco up	Bfl-1 A1 inh	AI-2 QS mod
CCC(COC(=O)NC)NC(=O)Oc1ccccc1 (stereo unspecified)	-3	2	0	0	16
C=CCn1c(O)c(/C=N/NC(=O)c2ccncc2)c(=O)[nH]c1=O	-20	78*	0	0	8
CCOC(=O)c1c(N)n(CCCOC(=O)c2ccco2)c2nc3ccccc3nc12	-10	19	14*	-2	13
O=C1NCCCCC1(Cl)Cl	.	-6	0	.	.
COCCCn1c(N)c(C(=O)OCCOC)c2nc3ccccc3nc21	35	4	0	1	41
C/C(=C\c1ccc(N(C)C)cc1)[N+](=O)[O-]	74	-5	0	0	-91*
C[N+](C)(C)CCc1ccc(O)cc1	17	-4	0	0	-20
C=C[C@@]12CN(C)[C@H]3[C@H]1[C@@]1(C(=O)Nc4ccccc41)C1CC2[C@@H]3CO1	26	-2	0	0	.
O=C1NC(=O)C(=Cc2ccc(OCCOc3ccc([N+](=O)[O-])cc3)cc2)C(=O)N1	-6	+	0	-1	28
CS(=O)(=O)c1ccc(C2=C(CNC(=O)c3ccncc3)[C@H]3CC[C@@H](C2)N3Cc2ccco2)cc1	.	.	0	.	.
CC(C)c1ccc(N=Cc2c(O)n(C3CC3)c(=S)[nH]c2=O)cc1	25	-2	0	0	17
Clc1ccccc1CNC1CN2CCC1CC2 (stereo unspecified)	-20	-18	0	0	9
CC(=NCC1CCCO1)c1c(O)n(-c2ccc(Cl)cc2)c(=O)[nH]c1=O (stereo unspecified)	547*	.	0	0	32
Cc1cc([N+](=O)[O-])c(Cl)cc1NC(=O)C(C)C	-8	-4	0	0	13
O=c1[nH]c(=S)n(Cc2ccco2)c(O)c1C=NCc1cccs1	2	.	0	0	-7
COc1cccc(C(=O)N2CCC3(CC2)OCCO3)c1	224	-7	0	0	-5
CNc1cc(Cl)c2nonc2c1[N+](=O)[O-]	.	4	-1	.	-90*
CCOc1cc2c(cc1OCC)-n1cccc1C(c1ccccc1OC)NC2 (stereo unspecified)	-19	7	0	1	5
COC(=O)C1=C(C(=O)OC)SC2(S1)C(C(=O)OC)=C(C(=O)OC)Sc1c2ssc1=O	.	68*	0	.	.
Cn1c(=O)c2c(nc(N/N=C/c3c(O)n(C4CCCCC4)c(=S)[nH]c3=O)n2C)n(C)c1=O	4	52*	0	1	1
CC1(C)CC(=O)C(C2(O)C(=O)NC(=O)NC2=O)=C(O)C1	-1	23*	0	0	25
Cc1c(N=Nc2c(O)[nH]c(=O)[nH]c2=O)c(=O)n(-c2ccccc2)n1C	1	65*	0	0	13
Cc1ccc(-c2cc(-c3ccc(C)cc3)[n+](-c3ccc(C(=O)O)cc3)c(-c3ccc(C)cc3)c2)cc1	16	1	0	1	9
COC(=O)c1cn(Cc2ccc(F)cc2)c2ccccc12	.	.	0	.	.
CCCCC(=O)N/N=C/c1c(O)n(Cc2ccc(F)cc2)c(=O)[nH]c1=O	-3	69*	0	0	12
SMILES	SUMO Mot1 rescue	ARNT TACC3 PPI	aDG glyco up	Bfl-1 A1 inh	AI-2 QS mod
C[C@]12CCC(OC(=O)CCC(=O)O)CC1=CCC1C2CC[C@]2(C)C(=O)CCC12 (stereo partly specified)	13	-5	0	?	7
CCCOc1ccccc1OCC(=O)N1CCN(CC(=O)N2CCOCC2)CC1	.	.	0	.	.
CC(C)OC(=O)c1c(N)n(Cc2ccco2)c2nc3ccccc3nc12	-14	44	0	0	19
CCOc1ccc(-n2c(O)c(/C=C3\C=Nc4ccccc43)c(=O)[nH]c2=O)cc1	297*	-1	0	1	2
CCN(CC)S(=O)(=O)c1ccc(N=Cc2c(O)n(-c3ccccc3)c(=O)[nH]c2=O)cc1	73	-7	0	0	13
COCCn1c(O)c(/C=N/NC(=O)CSC(=S)N2CCCC2)c(=O)[nH]c1=S	-5	61*	0	0	.
Cc1ncc(CN2CCCC(C(=O)c3cccc(OC(C)C)c3)C2)s1 (stereo unspecified)	295*	0	0	0	17
CNc1ccc2nc3ccccc3[n+](C)c2c1	-33	68*	2.7*	0	10
O=C1NC(=O)C(Nc2ccc(Cl)c(Cl)c2)C(=O)N1	.	25*	0	.	.
Cc1ccc(-n2c(=S)[nH]c3ccc(C)cc3c2=O)cc1	.	.	0	.	.
CCC(c1nnnn1C(C)(C)C)N1CCC2(CC1)C(=O)NCN2c1ccccc1 (stereo unspecified)	.	.	0	.	.
O=C(N/N=C/c1c(O)n(-c2ccccc2)c(=O)[nH]c1=O)c1ccncc1	-27	71*	0	1	16
Cc1ccc(NC(=S)NCCc2cnc[nH]2)cc1C	-30	-1	0	0	4
Cc1ccsc1/C=C1\C(=O)NC(=S)N(C)C1=O	-12	-1	0	0	44
O=C(N/N=C\C1C(=O)NC(=S)N(c2ccccc2)C1=O)c1ccc(O)cc1 (stereo unspecified)	-14	72*	0	1	1
CCOc1cc2c(cc1OCC)-n1cccc1C(c1ccc(OC(F)F)cc1)NC2 (stereo unspecified)	-8	4	0	2	25
CCC1CN1P(=S)(N1CC1CC)N1CC1CC (stereo unspecified)	.	23	0	.	.
Cc1ccc(C[n+]2c(-c3ccc(C)cc3)cc(-c3ccc(C)cc3)cc2-c2ccc(C)cc2)cc1	280*	14	0	1	-41
CCn1nc(-c2ccccc2)nc2c(=O)n(C)c(=O)nc1-2	44	-40	0	0	-93*
Cc1ccc(-n2c(O)c(/C=N/Nc3ccccc3)c(=O)[nH]c2=O)cc1C	310*	.	.	1	1
O=C(N/N=C/c1c(O)n(Cc2ccc(F)cc2)c(=O)[nH]c1=O)c1ccccc1	-12	50*	0	0	33
O=C(N/N=C/c1c(O)n(CCC2=CCCCC2)c(=S)[nH]c1=O)c1ccccc1	-8	27	0	0	57
COCCOC(=O)c1c(N)n(Cc2ccco2)c2nc3ccccc3nc12	-9	62*	0	0	-3
O=C(O)C1C2CCC(O2)C1C(=O)NC1CCCCC1 (stereo unspecified)	16	-10	0	0	14
Cc1c(N=Nc2c(O)n(-c3ccc(Br)cc3)c(=O)[nH]c2=O)c(=O)n(-c2ccccc2)n1C	-12	61*	0	2	.
COC(=O)c1c(N)n(Cc2ccc(OC)cc2)c2nc3ccccc3nc12	538	15*	3	-1	.
